Inconclusive results are not listed. A call without a number means that no potency is given here. Calls of active or inactive are those of the source. The call rests on the fitted dose curve; in most records, active means well fitted inhibition curve with a large enough effect; inconclusive means small, poorly fitted or top-dose-only effect; inactive means no such curve, though single readings can be large or run the other way.
Potency means the concentration at half of the fitted maximal effect.

The target in the assay is Retinaldehyde dehydrogenase 3 (Homo sapiens) (UniProt P47895). The assay can be described thus: qHTS for Inhibitors of the Aldehyde Dehydrogenase Family (ALDH1A3) Confirmatory screens (AID 2061311). Further: nearly all actives have a fitted effect of over 60% in size. The settings on record: ALDH inhibition qHTS; series mostly up to 46 µM. Background: qHTS replaces the single test concentration by a dilution series.
With `COc1ccccc1-c1cc2c(nc1OC)nc(CC1CC1)n2C`, the Potency entry was “inactive”.

On to `Cn1ncc2c(C(=O)NCC(F)(F)F)cc(-c3ccccc3F)nc21`, for which the Potency entry was “inactive”.

Take `COc1ccc(-c2nc3ccccc3c(=O)n2Cc2ccccc2)cc1OCc1ccc(NC(C)=O)cc1`: the Potency is 22.5 µM (active).

Consider `COc1ccc(-c2ccccc2C(=O)NCc2ccccn2)nn1`, for which the Potency entry is “inactive”.

As for `COc1ccc(N2CCN(C(=O)CS(=O)(=O)c3cccc4nsnc34)CC2)cc1`, the Potency entry is “inactive”.

For the compound `COCCn1c(CNC(=O)c2cc([N+](=O)[O-])ccc2Cl)nc2cccnc21`, the Potency result was “inactive”.

`CN(Cc1ccc(-c2ccccc2)cc1)CC1CCCCC1`: the Potency is 35.5 µM (active).

In the case of `COc1cccc(-c2nccc3c(=O)cc(N4CCOCC4)oc23)c1`, the Potency entry was “inactive”.

Consider `Cn1ncc2c(C(=O)NCc3ccc(F)cc3)cc(-c3ccc(F)cc3)nc21`, for which the Potency result was “inactive”.

With `CCOc1ccccc1NC(=O)Nc1cc(C(=O)NCc2ccc(C)cc2)ccc1N1CCCC1`, the Potency entry is “inactive”.

As for `O=C(Cn1cnc2onc(-c3ccc(Cl)cc3)c2c1=O)Nc1ccc(F)cc1`, the Potency entry was “inactive”.

`COCCOc1ccc(C(=O)N[C@@H]2CN(C(=O)NCc3ccccc3)CCC[C@H]2O)cc1`: the Potency entry is “inactive”.

Take `Cc1noc(C)c1-c1cnc(Nc2ccc(F)c(Cl)c2)c2c1CCO2`: the Potency was 31.6 µM (active).

For `O=C(O)c1ccc(Cn2c(SCc3ccc(F)cc3)nc3ccncc32)cc1`, the Potency result was “inactive”.

Take `COc1ccccc1-n1c(=O)c(C(=O)NC(C)C)nc2cccnc21`: the Potency entry is “inactive”.

`CCOc1ccc(S(=O)(=O)NCc2nc3cccnc3n2Cc2ccccc2OC)cc1`: the Potency is 15.8 µM (active).

`CC(=O)Nc1ccc(CN2CCCC(N3CCN(c4ccccc4)CC3)C2)cc1` (stereo not given): the Potency entry was “inactive”.

With `CCOc1ccc(NC(=O)N2CCC(CC(=O)NCc3ccccc3)C2)cc1` (stereo not given), the Potency entry is “inactive”.

Turning to `COc1ccc(C(=O)NCc2nnc3ccc(-c4ccccc4)nn23)c(C)c1`, the Potency result was “inactive”.

In the case of `Cn1cc(-c2cnc(Nc3ccncc3)c3c2CCO3)cn1`, the Potency result is “inactive”.

In the case of `CCOC(=O)c1noc2ncnc(Nc3ccc(C)c(F)c3)c12`, the Potency result is “inactive”.

Regarding `CCc1ccc(O)c(C(=O)c2cnc3cc(-c4ccc(C)cc4)nn3c2)c1`, the Potency result is “inactive”.

Regarding `COc1cc(F)ccc1-c1cnc2n[nH]c(-c3sccc3C)c2n1`, the Potency entry is “inactive”.

Regarding `O=C(CSc1nc(-c2ccco2)nc2cc(=O)[nH]n12)Nc1ccccc1Cl`, the Potency entry is “inactive”.

Turning to `COc1cc(CNC(=O)c2ccc(NC(=O)N3CCCCc4ccccc43)cc2)cc(OC)c1OC`, the Potency result was “inactive”.

With `O=C(CCS(=O)(=O)c1cccc2nonc12)Nc1ccc(F)cc1F`, the Potency entry was “inactive”.

Turning to `Cc1cc(=O)[nH]c(CCNc2nc(-c3ccncc3)nc3c2c(C)nn3C)n1`, the Potency result was “inactive”.

Regarding `CNCc1ccc(N2CCCC2)cc1`, the Potency entry was “inactive”.

In the case of `CCOc1ccc(CCNC(=O)c2cc3sccc3n2CC)cc1OCC`, the Potency entry was “inactive”.

Consider `CCc1nn(-c2ccc(OC)cc2)c(Oc2ccccc2F)c1CCC(=O)NC(C)C`, for which the Potency entry is “inactive”.

In the case of `c1cnc(-c2noc(-c3nc(-c4ccc5c(c4)OCO5)no3)n2)cn1`, the Potency entry was “inactive”.

Take `CCOCc1ccccc1Nc1ncnc2onc(-c3ccc(Cl)cc3)c12`: the Potency entry was “inactive”.

Turning to `COc1ccccc1-c1ccc2ncc(Nc3cccc(O)c3)n2n1`, the Potency entry was “inactive”.

As to `O=C(CC1CCOCC1)NCc1ccc(N2CCOCC2)cc1`, the Potency entry was “inactive”.

As to `O=C(C#Cc1ccccc1)NC1CCCc2c1cnn2-c1ccc(F)cc1F` (stereo not given), the Potency result was “inactive”.

`COc1ccc(Cl)cc1NC(=O)c1cc2nc(-c3ccc(C)cc3)cc(C(F)(F)F)n2n1`: the Potency result was “inactive”.

`Cc1cc(Br)ccc1NC(=O)CCNS(=O)(=O)c1cccc2nonc12`: the Potency result was “inactive”.

In the case of `O=C(Nc1ccc([C@@H](O)[C@H]2COCC(=O)N2CCCc2ccccc2)cc1)c1ccco1`, the Potency entry was “inactive”.

Take `O=C(Cn1c(=O)n(Cc2cccs2)c(=O)c2cccnc21)Nc1ccccc1F`: the Potency entry is “inactive”.

For the compound `CCc1nn2c(=O)c(S(=O)(=O)Nc3ccc(Cl)cc3)c(C)nc2s1`, the Potency result was “inactive”.

The record behind these values is PubChem BioAssay (NCATS).
